Screens (PubChem)
Pf growth 96h = Primary qHTS for delayed death inhibitors of the malarial parasite plastid, 96 hour incubation | P. falciparum luciferase reporter growth, 96 h | Potency, µM (top dose mostly 28.7 µM), for inactives: top-dose activity change, negative = inhibition, most hits filed as inhibitors | actives 6.9% (n = 320,000); note: potency is the fitted concentration of half-maximal effect; % is set by controls: 0 for no effect and ±100 for the full control effect
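Cell-based qHTS: luciferase-tagged P. falciparum in erythrocytes (2% hematocrit, 0.05% parasitemia final) incubated with compounds for 96 hours, 37 C, 5% CO2; luciferase detection reagent then added and luminescence measured.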
CHX counter = Cycloheximide Counterscreen for Small Molecule Inhibitors of Shiga Toxin | max response, % | actives 12% (n = 300,000) | cell reporter, cycloheximide protein synthesis inhibition counterscreen; in the data active = max response mostly above about 13%, no sharp cut-off; inactive = mostly below about 14%; note: read at 38.3 µM for the half of the compounds with a filed dose; 0% is about no effect
Shiga inhibitor = A qHTS for Small Molecule Inhibitors of Shiga Toxin. Vero cells, Shiga toxin protein synthesis inhibition reporter. actives 9.2% (n = 290,000). inhibition, % at 38.7 µM; in the data active = inhibition mostly above about 28%, no sharp cut-off; inactive = mostly below about 43%; note: 0% is about no effect
NS1 function inh = qHTS Assay for Inhibitors of Influenza NS1 Protein Function. Potency, µM (titrated, usually from 46.1 µM), without a hit: top-dose activity, positive = more growth. AID 2326, 2010. actives 0.4% (n = 270,000); calls by dose curve; note: potency is the fitted concentration of half-maximal effect; actives are rising curves; nearly all actives have a fitted effect of over 50% in size
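OD600 was taken as the measure of yeast growth restored by compound in an NS1-expressing S. cerevisiae strain. Cells had been washed out of glucose medium and diluted 1:100 into galactose -URA medium, pH 6.0.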
Pf growth 48h = Primary qHTS for delayed death inhibitors of the malarial parasite plastid, 48 hour incubation; actives 5.9% (n = 310,000); Potency, µM (highest dose often 28.7 µM), for the others: at the highest dose activity change, negative = inhibition, most hits filed as inhibitors; P. falciparum luciferase growth in erythrocytes, 48 h; note: potency is the fitted concentration of half-maximal effect; % is set by controls: 0 for no effect and ±100 for the full control effect
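Luciferase-expressing parasites in RBCs, 2% Hct / 0.1% parasitemia final; RPMI 1640 + 0.5% Albumax; 37 C, 5% CO2, one generation; luminescence read-out, lower signal = inhibition.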
FBPA Giardia inh = qHTS Assay for Inhibitors of Fructose-1,6-bisphosphate Aldolase from Giardia Lamblia. purified Giardia FBPA. Potency, µM (doses to about 59.6 µM), for the others: at the highest dose activity, negative = inhibition, hits mostly inhibitors. A8B2U2. actives 0.71% (n = 290,000); note: potency is the fitted concentration of half-maximal effect; % is set by controls: 0 for no effect and ±100 for the full control effect; nearly all actives have a fitted effect of over 55% in size
Target sequence (A8B2U2 whole entry, looked up): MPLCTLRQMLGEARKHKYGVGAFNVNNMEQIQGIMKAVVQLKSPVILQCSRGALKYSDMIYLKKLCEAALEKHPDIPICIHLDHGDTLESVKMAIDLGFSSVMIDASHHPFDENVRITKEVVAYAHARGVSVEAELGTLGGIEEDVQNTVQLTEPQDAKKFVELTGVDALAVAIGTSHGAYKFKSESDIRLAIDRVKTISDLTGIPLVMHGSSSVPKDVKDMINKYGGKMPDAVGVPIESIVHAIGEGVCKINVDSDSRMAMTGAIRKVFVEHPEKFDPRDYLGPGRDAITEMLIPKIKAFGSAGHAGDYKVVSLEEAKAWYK
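40 nM FBPA preincubated 10 min at RT with compound (up to 57.5 uM final), then substrate plus GAPDH/TPI/NAD/arsenate coupling and diaphorase/resazurin added. Fluorescence read after 20 min at RT, 525/598 nm.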
* marks the source's active call; other numbers are inactive results; ! = not active in a repeat; [ ] = another dose, or the depositor's remark. In the library only some 21% were active in any assay of this set; here they are far more common. Unless noted, calls come from the whole dose curve; as a rule, active = well fitted curve in the direction sought with a large enough effect; inconclusive = small, poorly fitted or top-dose-only effect, or another doubt; inactive = no such curve, though single readings can be large; an effect the other way counts as inactive or inconclusive.

Results for O=C(c1cc2ccccc2c(=O)o1)N1CCCc2ccccc21 ?
Pf growth 96h: inconclusive; CHX counter: 17*; Shiga inhibitor: 50; NS1 function inh: 1%; Pf growth 48h: -15%; FBPA Giardia inh: 8%

Results for COc1ccc(C2C3C=CCC(C)C3C(=O)N2Cc2ccccc2)cc1Cl (stereo unspecified) ?
CHX counter: -9; Shiga inhibitor: 6; FBPA Giardia inh: -2%

What do the screens show for `CSc1ccc(-c2c(C#N)c(N)nc3c2CCCC3)cc1`?
Pf growth 96h: 2.6µM*; CHX counter: -3; Shiga inhibitor: -26; NS1 function inh: -5%; Pf growth 48h: 9%; FBPA Giardia inh: -12%

What do the screens show for `Cc1ccc(C)c(S(=O)(=O)Nc2ccc(C(=O)N3CCC3)cc2)c1`?
Pf growth 96h: 27%; Pf growth 48h: 9%

What do the screens show for `C=CCOc1ccc(/C=N/NC(=O)CN2CCOCC2)cc1OCC`?
Pf growth 96h: inconclusive; CHX counter: -2; Shiga inhibitor: -13; NS1 function inh: 1%; Pf growth 48h: 1%; FBPA Giardia inh: 0%

What do the screens show for `CSCc1c(C(=O)N2CCCc3ccccc32)oc2ccccc12`?
Pf growth 96h: -53%; Pf growth 48h: 12µM*

Results for Cc1ccc2[nH]c(-c3cccc(F)c3)cc(=O)c2c1 ?
Pf growth 96h: 4.1µM*; CHX counter: 15*!; Shiga inhibitor: active!; NS1 function inh: -6%; Pf growth 48h: 5.2µM*; FBPA Giardia inh: -1%[89.2 µM]

How did O=C(COc1ccc(Cl)cc1Cl)N/N=C/c1ccc[nH]1 do in these assays?
Pf growth 96h: 10%; CHX counter: 44*; Shiga inhibitor: 35*; NS1 function inh: -9%; Pf growth 48h: 3%; FBPA Giardia inh: -4%

What do the screens show for `NC(=O)C1CCN(CC(=O)Nc2cccc(C(=O)Nc3cccc(C(F)(F)F)c3)c2)CC1`?
Pf growth 96h: inconclusive; CHX counter: -2; Shiga inhibitor: -10; NS1 function inh: -6%; Pf growth 48h: 1.2µM*; FBPA Giardia inh: 2%

What do the screens show for `CN(CCc1ccccn1)C(=O)Nc1ccc(F)cc1`?
Pf growth 96h: -11%; CHX counter: -5; Shiga inhibitor: 3; NS1 function inh: -12%; Pf growth 48h: 9%; FBPA Giardia inh: 0%

What do the screens show for `Cc1cccc2c1cnn2C(=O)Nc1ccccc1Br`?
Pf growth 96h: 9%; CHX counter: 2; Shiga inhibitor: 12; NS1 function inh: 0%; Pf growth 48h: 87%; FBPA Giardia inh: -7%

What do the screens show for `CCCN(CCC)CCNC(=O)C1CC(=O)N(c2ccc(OC)cc2)C1c1ccc(OC)cc1` (stereo unspecified)?
Pf growth 96h: 1.7µM*; CHX counter: -3; Shiga inhibitor: -14; NS1 function inh: -3%; Pf growth 48h: inconclusive; FBPA Giardia inh: 1%

How did COc1ccc(C2SCC(=O)N2c2nnc(C34CC5CC(CC(C5)C3)C4)s2)cc1 (stereo unspecified) do in these assays?
Pf growth 96h: 0%; CHX counter: 1; Shiga inhibitor: -4; NS1 function inh: 16%; Pf growth 48h: 0%; FBPA Giardia inh: 1%

Results for Cc1ccc2nc(C)cc(N/N=C/c3ccccc3O)c2c1 ?
Pf growth 96h: -5%; CHX counter: 22*; Shiga inhibitor: 27*; NS1 function inh: 4%; Pf growth 48h: 36%; FBPA Giardia inh: 12%

How did CCN(CC)CCN(Cc1cc2cc3c(cc2[nH]c1=O)OCO3)C(=S)NCC(C)C do in these assays?
Pf growth 96h: 3.7µM*; CHX counter: -3; Shiga inhibitor: -20; NS1 function inh: 3%; Pf growth 48h: inconclusive; FBPA Giardia inh: 5%

What do the screens show for `COc1ccc(S(=O)(=O)N2CCN(S(=O)(=O)c3ccc(C(F)(F)F)cc3)CC2)cc1C`?
Pf growth 96h: 12µM*; CHX counter: -4; Shiga inhibitor: -18; NS1 function inh: 0%; Pf growth 48h: 1%; FBPA Giardia inh: 2%
